This is one part of a sample in which hits are shown more often than they occur.
CD40 NFkB inh: inhibitors of CD40-induced NF-kB signaling, primary screen, BL2 cells, luciferase reporter, single point | CD40L-induced, 4 h | inhibition, % at 10 µM | 0.94% of 83,000 active | AID 1053188, 2014;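 active = mean inhibition of at least 50% with a set share of replicates also reaching that level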
Each line names hits and unclear results; the compound was inactive in the other large screens; ! = a repeat was not active; [ ] = remark or other dose.

COc1ccc(-c2ccc3c(c2)[C@H]2[C@H](CCN2C(=O)C2CC2)[C@@H](CO)N3C)cc1	CD40 NFkB inh 53.1
CC(C)[C@@H]1CC=CC[C@H](C)Oc2ccccc2C(=O)N(C)[C@@H](C(C)C)C(=O)N1 (mixture of isomers)	none
Oc1ccc(Cc2ccccc2)c2cccnc12	CD40 NFkB inh 82.5
CCCNC(=O)N1[C@H](C#N)[C@@H](c2ccccc2-c2ccccc2F)[C@@H]1CO	none
COc1ccc(-c2cc(NC=O)c3ncc(-c4cccc(C(=O)N(C)C)c4)n3c2)cn1	none
CCC1(O)CC2CN(CCc3c([nH]c4ccccc34)C(C(=O)OC)(c3cc4c(cc3OC)N(C)C3C(O)(C(=O)OC)C(C(=O)OC)C5(CC)C=CCN6CCC43C65)C2)C1 (stereo unspecified)	none
O=C(NCCCn1ccnc1)c1ccc2nccnc2c1	none
CN(C)C(=O)C[C@@H]1CC[C@H]2[C@@H](COC[C@@H](O)CN2S(=O)(=O)c2ccccc2Cl)O1	none
Cc1ccc2oc(-c3cccc(NC(=O)C4CCCO4)c3)nc2c1 (stereo unspecified)	none
CC(=O)c1ccc(-c2cnc3c(NC=O)cc(-c4ccc(N5CCN(C)CC5)cc4)cn23)cc1	none
C[C@H]1CN([C@@H](C)CO)C(=O)c2ccccc2-c2ccccc2CO[C@@H]1CN(C)S(=O)(=O)c1cccc(C#N)c1	none
COC(=O)CCCNc1ncccc1[N+](=O)[O-]	none
COc1cc2c(cc1OC)C(=O)C(Br)CC2 (stereo unspecified)	CD40 NFkB inh 100
N#C[C@@H]1[C@@H](c2ccccc2-c2cccc(F)c2)[C@@H](CO)N1C(=O)C1CCC1	none
O=C(C[C@@H]1CC[C@@H]2[C@H](COC[C@@H](O)CN2Cc2cc(F)ccc2F)O1)NCc1ccc(Oc2ccccc2)cc1	none
CCC(=O)N1Cc2cc(C(=O)NCCOC)nc(-c3cccc(-c4ccc(C#N)cc4)c3)c2[C@@H]1CCO	none
N#C[C@@H]1[C@@H](c2ccc(C#Cc3ccccc3F)cc2)[C@H](CO)N1C(=O)C1CCCC1	none
C[C@H]1CN(C)C(=O)c2cccc(N(C)C)c2O[C@H]1CN(C)C	none
Cc1ccc(C2(C)NC(=O)N(CC(=O)Nc3cccnc3Cl)C2=O)cc1 (stereo unspecified)	CD40 NFkB inh 26
C=CC[n+]1c(/C=C2\C=Cc3cc(C)ccc3N2CC)ccc2ccccc21	CD40 NFkB inh 65.0
COc1cc2c(cc1OC)C(=O)N(C)CC2	none
Cc1ccc(S(=O)(=O)N[C@@H]2C=C[C@@H](CC(=O)NCc3ccc(Cl)c(Cl)c3)O[C@H]2CO)cc1	none
O=C(C1CCCCC1)N1CCCn2c1nc1ccccc12	none
CC(=NNc1ccc2ccccc2n1)c1ccccc1O	CD40 NFkB inh 96.2
CC(=O)N(C)C[C@H]1Oc2ccc(N)cc2CC(=O)N(C)C[C@H]1C	none
CCN1CCN(C(=O)c2ccc(-c3nc4ccccc4s3)s2)CC1	none
Cc1ccc(-c2cc(C(=O)NCC3(N(C)C)CCCCC3)c3ccccc3n2)o1	none
COc1ccc(CC2C(=O)NC(C)C(=O)N(C)C3Cc4ccc(cc4)Oc4cc(ccc4O)CC(C(=O)NC(C)C(=O)NC(C)C(=O)N2C)N(C)C3=O)cc1 (stereo unspecified)	CD40 NFkB inh 67.1
COC(=O)c1ccccc1NC(=O)COC(=O)/C=C/c1cccs1	none
CCC(=O)N1[C@@H](CO)[C@@H](c2ccccc2)[C@@H]1CN(C)C(=O)c1ccccc1F	none
O=C(Nc1ccccc1)N1CCCCN2[C@@H](CO)[C@@H](c3ccc(C#Cc4ccccc4)cc3)[C@@H]2C1	none
CCn1nccc1C(=O)Nc1nc2ccccc2n1CCN1CCCCC1	none
CCOc1ccc(/C=C/C(=O)N(CC)CC(=O)Nc2c(F)cccc2F)cc1OC	none
N#C[C@H]1[C@@H](c2ccc(C#Cc3cccc(F)c3)cc2)[C@H](CO)N1C(=O)C1CC1	none
COc1ccc(OCC(=O)c2c(O)c3ccccc3oc2=O)cc1	none
CCCNC(=O)[C@@H]1[C@@H](CO)[C@@H]2Cn3c(cccc3=O)[C@@H]2N1CC1CCCC1	none
CCCN1[C@@H]2c3cccc(=O)n3C[C@H]1[C@H](CO)[C@H]2C(=O)N[C@@H](C)c1ccccc1	none
N#C[C@H]1[C@@H](c2ccccc2C2=CCCCC2)[C@H](CO)N1S(=O)(=O)c1ccccc1	none
COc1ccc(S(=O)(=O)N(C)C[C@@H]2Oc3ccc(NC(=O)Nc4ccc(C(F)(F)F)cc4)cc3C(=O)N([C@H](C)CO)C[C@H]2C)cc1	CD40 NFkB inh 52.7[25 µM]
COc1cccc2sc(N3CCN(c4nc5ccccc5s4)CC3)nc12	none
COc1ccc(S(=O)(=O)Nc2ccc3c(c2)C(=O)N([C@@H](C)CO)C[C@@H](C)[C@@H](CN(C)Cc2ccc(C(F)(F)F)cc2)OCCCC[C@@H](C)O3)cc1	CD40 NFkB inh 56.8[25 µM]
C[C@@H]1CN([C@H](C)CO)C(=O)c2c(c3ccccc3n2C)-c2ccccc2CO[C@H]1CN(C)S(=O)(=O)c1ccccc1	none
Nc1cc(Nc2ccc(S(N)(=O)=O)cc2)ncn1	none
CCCNC(=O)N1C[C@@H]2[C@H](c3ccccc31)[C@H](CO)N2Cc1cccc(OC)c1	none
CC[n+]1c(/C=C(/C)SC)sc2ccccc21	none
O=C(C1CCOCC1)N1CC(=O)N2[C@@H](CO)[C@H](c3ccc(C#CCc4ccccc4)cc3)[C@@H]2C1	none
CC(=O)Nc1cc(-c2cccc(C(=O)N(C)C)c2)cn2c(-c3ccccc3)cnc12	none

Compound activity (PubChem BioAssay)
